{
  "source": "the supplement of paper PMC8728848",
  "experiment_in_all_cases": "glycan array binding signal (z-score within array); higher = stronger binding",
  "conditions_in_all_cases": "glycan notation: IUPAC condensed, linker removed",
  "key": {"[1]": {"molecular_target": "GalNAc(b1-3)Gal(a1-4)Gal(b1-4)GlcNAc(b1-3)Gal(b1-4)Glc", "outline": "(§1)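 Glycan array data were curated from 3228 arrays in the Consortium for Functional Glycomics database and kept only where the protein sequence was available. Glycan names were converted to IUPAC-condensed notation, and columns mapping to the same glycan were averaged. The binding signal is a within-array Z-score, averaged across arrays of the same protein sequence at different concentrations or buffers and across linkers. Negative Z-scores can be read as non-binding.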"}, "Glc(b1-4)Glc": {"molecular_target": "Glc(b1-4)Glc", "outline": "as §1"}, "[2]": {"molecular_target": "GlcA3S(b1-3)Gal(b1-4)GlcNAc(b1-3)Gal(b1-4)Glc", "outline": "as §1"}, "[3]": {"molecular_target": "GlcNAc(b1-2)[GlcNAc(b1-4)]Man(a1-3)[GlcNAc(b1-4)][GlcNAc(b1-2)Man(a1-6)]Man(b1-4)GlcNAc(b1-4)GlcNAc", "outline": "as §1"}, "GlcNAc(b1-3)Gal(b1-4)Glc": {"molecular_target": "GlcNAc(b1-3)Gal(b1-4)Glc", "outline": "as §1"}, "[4]": {"molecular_target": "GlcNAc(b1-3)Gal(b1-4)GlcNAc(b1-2)Man(a1-3)[GlcNAc(b1-3)Gal(b1-4)GlcNAc(b1-2)Man(a1-6)]Man(b1-4)GlcNAc(b1-4)[Fuc(a1-6)]GlcNAc", "outline": "as §1"}, "[5]": {"molecular_target": "GlcNAc(b1-3)Gal(b1-4)GlcNAc(b1-3)Gal(b1-4)GlcNAc(b1-2)Man(a1-3)[GlcNAc(b1-3)Gal(b1-4)GlcNAc(b1-3)Gal(b1-4)GlcNAc(b1-2)Man(a1-6)]Man(b1-4)GlcNAc(b1-4)[Fuc(a1-6)]GlcNAc", "outline": "as §1"}, "[6]": {"molecular_target": "GlcNAc(b1-3)Gal(b1-4)GlcNAc(b1-3)Gal(b1-4)GlcNAc(b1-3)Gal(b1-4)GlcNAc(b1-2)[GlcNAc(b1-3)Gal(b1-4)GlcNAc(b1-3)Gal(b1-4)GlcNAc(b1-3)Gal(b1-4)GlcNAc(b1-6)]Man(a1-6)[GlcNAc(b1-3)Gal(b1-4)GlcNAc(b1-3)Gal(b1-4)GlcNAc(b1-3)Gal(b1-4)GlcNAc(b1-2)Man(a1-3)]Man(b1-4)GlcNAc(b1-4)[Fuc(a1-6)]GlcNAc", "outline": "as §1"}, "Man(a1-2)Man(a1-3)Man": {"molecular_target": "Man(a1-2)Man(a1-3)Man", "outline": "as §1"}, "[7]": {"molecular_target": "Man(a1-3)[Man(a1-6)]Man(b1-4)GlcNAc(b1-4)GlcNAc", "outline": "as §1"}, "[8]": {"molecular_target": "Neu5Ac(a2-3)Gal(b1-3)GlcNAc(b1-3)GalNAc", "outline": "as §1"}, "[9]": {"molecular_target": "Neu5Ac(a2-3)Gal(b1-3)[Fuc(a1-4)]GlcNAc", "outline": "as §1"}, "[10]": {"molecular_target": "Neu5Ac(a2-3)Gal(b1-4)GlcNAc(b1-2)Man(a1-3)[Neu5Ac(a2-3)Gal(b1-4)GlcNAc(b1-2)Man(a1-6)]Man(b1-4)GlcNAc(b1-4)[Fuc(a1-6)]GlcNAc", "outline": "as §1"}, "[11]": {"molecular_target": "Neu5Ac(a2-3)Gal(b1-4)[Fuc(a1-3)]GlcNAc(b1-3)GalNAc", "outline": "as §1"}, "[12]": {"molecular_target": "Neu5Ac(a2-6)Gal(b1-4)GlcNAc(b1-2)Man", "outline": "as §1"}, "[13]": {"molecular_target": "Neu5Ac(a2-6)Gal(b1-4)GlcNAc(b1-2)Man(a1-3)[GlcNAc(b1-2)Man(a1-6)]Man(b1-4)GlcNAc(b1-4)GlcNAc", "outline": "as §1"}, "[14]": {"molecular_target": "Neu5Ac(a2-6)Gal(b1-4)GlcNAc(b1-2)Man(a1-3)[Neu5Ac(a2-6)Gal(b1-4)GlcNAc(b1-2)Man(a1-6)]Man(b1-4)GlcNAc(b1-4)GlcNAc", "outline": "as §1"}, "[15]": {"molecular_target": "Neu5Ac(a2-6)Gal(b1-4)GlcNAc(b1-2)Man(a1-6)Man(b1-4)GlcNAc(b1-4)GlcNAc", "outline": "as §1"}, "[16]": {"molecular_target": "Neu5Ac(a2-6)GlcNAc(b1-4)GlcNAc(b1-4)GlcNAc", "outline": "as §1"}, "[17]": {"molecular_target": "Neu5Ac(a2-8)Neu5Gc(a2-3)Gal(b1-4)GlcNAc", "outline": "as §1"}, "Neu5Gc(a2-3)Gal(b1-4)Glc": {"molecular_target": "Neu5Gc(a2-3)Gal(b1-4)Glc", "outline": "as §1"}, "Neu5Gc(a2-6)GalNAc": {"molecular_target": "Neu5Gc(a2-6)GalNAc", "outline": "as §1"}, "[18]": {"molecular_target": "Neu5Gc(a2-8)Neu5Gc(a2-3)Gal(b1-4)GlcNAc(b1-3)Gal(b1-4)GlcNAc", "outline": "as §1"}},
  "note": "The full list was thinned out, with the strongest signals kept by preference.",
  "data": [
    {"binder": "PX14375D-bvu-513-34-513 (Bacteroides vulgatus) (protein) TEDTFWKDETDFNLALTSCYTPLKNALNGGYYGTRGVMLRIARADEVDFRNDISDVYTVNRFTNSNTNSLTQGMFYQFYNALYRTNSIMQKLEEKKEQFSTDFQNSVKGECLFIRGFYLFQLAKEFKDAPLRLTASQSPSTFPLAKSSQADIWAQAKEDLKTAASLLPITNKIGKPTQGAAYAALGKIYVYEENWQEAINVLEPLTQNPYTYKLVEDFNWNFDDTHENNAESIFELLIEDVGGTDLWGDGENINSTQSNTRPKEYAAAEVGGWYEANPTQQIMDIFWKEKDKDGNFDYRARCSVAWDYEGCTYYQRPFREVFAQDKWKTYWILKYQNWKTQKDEPAPPKSFINERAIRYADVLLMLAEAYMNKGALDTSIGYINQIRRRANLNDYSGPITKEGVFEDLVHQRAIEFFVEGERFYDLRRWGLLEQTLKTCDDTRYKNYQTGKSDNINKFNYFPIPAKELDTNPLCTPSEGW", "values": [
      {"measurement": "glycan array binding signal (z-score)", "setting": "[1]", "result": 0.403},
      {"measurement": "glycan array binding signal (z-score)", "setting": "Glc(b1-4)Glc", "result": 0.371},
      {"measurement": "glycan array binding signal (z-score)", "setting": "[2]", "result": -0.213},
      {"measurement": "glycan array binding signal (z-score)", "setting": "[3]", "result": -0.188},
      {"measurement": "glycan array binding signal (z-score)", "setting": "GlcNAc(b1-3)Gal(b1-4)Glc", "result": -0.384},
      {"measurement": "glycan array binding signal (z-score)", "setting": "[4]", "result": 1.56},
      {"measurement": "glycan array binding signal (z-score)", "setting": "[5]", "result": 1.62},
      {"measurement": "glycan array binding signal (z-score)", "setting": "[6]", "result": 2.65},
      {"measurement": "glycan array binding signal (z-score)", "setting": "Man(a1-2)Man(a1-3)Man", "result": -1},
      {"measurement": "glycan array binding signal (z-score)", "setting": "[7]", "result": 0.478},
      {"measurement": "glycan array binding signal (z-score)", "setting": "[8]", "result": -0.439},
      {"measurement": "glycan array binding signal (z-score)", "setting": "[9]", "result": 1.67},
      {"measurement": "glycan array binding signal (z-score)", "setting": "[10]", "result": -0.211},
      {"measurement": "glycan array binding signal (z-score)", "setting": "[11]", "result": 1.33},
      {"measurement": "glycan array binding signal (z-score)", "setting": "[12]", "result": -0.379},
      {"measurement": "glycan array binding signal (z-score)", "setting": "[13]", "result": -0.096},
      {"measurement": "glycan array binding signal (z-score)", "setting": "[14]", "result": -0.145},
      {"measurement": "glycan array binding signal (z-score)", "setting": "[15]", "result": 0.342},
      {"measurement": "glycan array binding signal (z-score)", "setting": "[16]", "result": 0.337},
      {"measurement": "glycan array binding signal (z-score)", "setting": "[17]", "result": 18.8},
      {"measurement": "glycan array binding signal (z-score)", "setting": "Neu5Gc(a2-3)Gal(b1-4)Glc", "result": -0.166},
      {"measurement": "glycan array binding signal (z-score)", "setting": "Neu5Gc(a2-6)GalNAc", "result": -0.168},
      {"measurement": "glycan array binding signal (z-score)", "setting": "[18]", "result": -0.969}
    ]}
  ]
}
